The target in assay [1] is Guanine nucleotide-binding protein G(i) subunit alpha-1 (Homo sapiens) (UniProt P63096). Kind of assay: qHTS Assay for Inhibitors of RGS12 GoLoco Motif Activity (Green Fluorophore) (AID 879).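 Further: negative values mean loss of peptide binding seen as reduced polarization.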 The essentials:
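Fluorescence polarization assay: 50 nM Gαi1 with 10 nM FITC-labeled RGS12 GoLoco peptide in 10 mM Tris pH 7.5, 150 mM NaCl, 0.1 mM GDP, 0.05% NP40, 10 min at room temperature with compound.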

Assay [2] has as its target Cytochrome P450 3A4 (Homo sapiens) (UniProt P08684). The assay can be described thus: qHTS Assay for Inhibitors and Substrates of Cytochrome P450 3A4 (AID 884). Further: nearly all actives have a fitted effect of over 50% in size. Further: potency means the concentration at half of the fitted maximal effect. The essentials:
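20 nM human CYP3A4 with 25 uM Luciferin-PPXE (at KM) in 200 mM KPO4, preincubated 10 min with compound; NADPH regeneration started a 60 min RT reaction. Luciferin detected by luminescence, normalized to 57 uM ketoconazole as full inhibition.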
(In general: In qHTS, concentration-response curves come from the screen itself.)

Assay [3] shares this target. The assay can be described thus: qHTS Assay for Activators of Cytochrome P450 3A4 (AID 885). Further: nearly all actives have a fitted effect of over 65% in size. Further: potency means the concentration at half of the fitted maximal effect. The essentials:
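Steps: enzyme/substrate mix dispensed; compound added, 10 min RT; NADPH regeneration solution added, 60 min RT; luciferin detection buffer stops reaction; 20 min later luminescence measured.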

The target in assay [4] is 3',5'-cyclic-AMP phosphodiesterase 4B (Homo sapiens) (UniProt Q07343). The assay can be described thus: qHTS Assay for Inhibitors of PDE-IV (AID 607; active means well fitted activation curve with a large enough effect in the main read-out, with a control signal flat, not every such curve was filed as active). The essentials:
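The readout is membrane depolarisation from a cAMP-sensing CNG channel, detected with a potential dye at ex 535/em 590. Cells were HEK293-derived (endogenous PDE-IV) at 1000 cells/well, titrated up to 22.9 uM final.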

Assay [5] concerns the target Cytochrome P450 2D6 (Homo sapiens) (UniProt P10635). The assay can be described thus: qHTS Assay for Inhibitors and Substrates of Cytochrome P450 2D6 (AID 891). Further: nearly all actives have a fitted effect of over 60% in size. Further: potency means the concentration at half of the fitted maximal effect. The essentials:
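Human CYP2D6 (5 nM) with 30 uM Luciferin-ME EGE (at Km) in 100 mM KPO4, compound preincubated 10 min, then NADPH regeneration system for 60 min at room temperature. Luciferin read by luminescence; normalized to 1.43 uM quinidine.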

The target in assay [6] is Cytochrome P450 2C9 (Homo sapiens) (UniProt P11712). The assay can be described thus: qHTS Assay for Inhibitors and Substrates of Cytochrome P450 2C9 (AID 883). Further: nearly all actives have a fitted effect of over 60% in size. Further: potency means the concentration at half of the fitted maximal effect. The essentials: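 Signal: luciferase luminescence reporting luciferin produced by CYP2C9. Conditions: 10nM enzyme, Luciferin-H 100uM at KM, 25mM KPO4, 37C, 60 min NADPH-driven reaction. Reference: 57uM sulphaphenazole as 100% inhibition.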
Sequence of Cytochrome P450 2C9 (Homo sapiens) (P11712 whole entry, looked up): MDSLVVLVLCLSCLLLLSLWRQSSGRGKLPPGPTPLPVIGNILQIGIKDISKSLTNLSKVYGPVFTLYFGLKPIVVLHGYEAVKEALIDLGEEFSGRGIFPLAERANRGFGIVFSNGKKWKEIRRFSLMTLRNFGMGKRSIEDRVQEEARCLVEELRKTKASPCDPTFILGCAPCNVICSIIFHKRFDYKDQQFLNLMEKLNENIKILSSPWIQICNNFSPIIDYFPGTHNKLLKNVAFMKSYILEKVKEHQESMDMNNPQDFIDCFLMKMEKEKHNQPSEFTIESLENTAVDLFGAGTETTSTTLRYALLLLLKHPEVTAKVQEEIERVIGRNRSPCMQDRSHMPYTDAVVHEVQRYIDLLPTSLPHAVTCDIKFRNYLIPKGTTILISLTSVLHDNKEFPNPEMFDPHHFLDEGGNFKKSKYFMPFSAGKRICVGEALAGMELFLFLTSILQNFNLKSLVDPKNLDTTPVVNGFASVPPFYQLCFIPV

Results on 52 molecules are retold here after PubChem BioAssay (NCATS).

“And” between values parts separate entries of the source, which are not always exact repeats. Identical values can stand only once. Inconclusive results are not listed. Where a call stands in place of a potency, no number is given. The source made the active and inactive calls. Unless noted, the call rests on the fitted dose curve; in most records, active means well fitted curve in the direction sought with a large enough effect; inconclusive means small, poorly fitted or top-dose-only effect, or another doubt; inactive means no such curve, though single readings can be large; an effect the other way counts as inactive or inconclusive.

Sequence of Cytochrome P450 2D6 (Homo sapiens) (P10635 whole entry, looked up): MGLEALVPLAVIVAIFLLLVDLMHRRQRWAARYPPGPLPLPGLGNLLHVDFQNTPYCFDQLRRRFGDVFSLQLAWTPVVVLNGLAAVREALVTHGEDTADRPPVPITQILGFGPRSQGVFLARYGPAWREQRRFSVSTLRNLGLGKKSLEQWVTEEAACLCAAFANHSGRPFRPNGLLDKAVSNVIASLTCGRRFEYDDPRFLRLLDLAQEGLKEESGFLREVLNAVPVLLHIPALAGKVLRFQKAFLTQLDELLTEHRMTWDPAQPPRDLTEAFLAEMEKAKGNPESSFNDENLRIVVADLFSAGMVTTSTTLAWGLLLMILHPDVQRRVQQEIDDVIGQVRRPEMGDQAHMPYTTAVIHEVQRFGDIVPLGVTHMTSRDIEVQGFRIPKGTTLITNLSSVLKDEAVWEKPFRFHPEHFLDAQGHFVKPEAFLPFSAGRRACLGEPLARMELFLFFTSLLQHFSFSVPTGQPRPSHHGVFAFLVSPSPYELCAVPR
Sequence of Cytochrome P450 3A4 (Homo sapiens) (P08684 whole entry, looked up): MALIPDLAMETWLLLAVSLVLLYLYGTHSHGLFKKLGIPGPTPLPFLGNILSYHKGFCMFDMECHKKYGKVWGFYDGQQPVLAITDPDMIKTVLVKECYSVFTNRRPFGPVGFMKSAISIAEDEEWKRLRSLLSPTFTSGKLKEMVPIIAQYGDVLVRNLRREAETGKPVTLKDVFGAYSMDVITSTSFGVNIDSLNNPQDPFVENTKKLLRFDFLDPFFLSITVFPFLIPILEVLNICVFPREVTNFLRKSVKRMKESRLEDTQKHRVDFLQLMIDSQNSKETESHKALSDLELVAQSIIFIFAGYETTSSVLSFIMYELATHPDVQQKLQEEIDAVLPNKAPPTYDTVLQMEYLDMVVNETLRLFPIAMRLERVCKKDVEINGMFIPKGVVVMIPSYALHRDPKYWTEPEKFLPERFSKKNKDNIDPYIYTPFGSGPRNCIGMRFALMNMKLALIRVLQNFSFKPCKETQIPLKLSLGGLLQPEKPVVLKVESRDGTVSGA
Sequence of Guanine nucleotide-binding protein G(i) subunit alpha-1 (Homo sapiens) (P63096 whole entry, looked up): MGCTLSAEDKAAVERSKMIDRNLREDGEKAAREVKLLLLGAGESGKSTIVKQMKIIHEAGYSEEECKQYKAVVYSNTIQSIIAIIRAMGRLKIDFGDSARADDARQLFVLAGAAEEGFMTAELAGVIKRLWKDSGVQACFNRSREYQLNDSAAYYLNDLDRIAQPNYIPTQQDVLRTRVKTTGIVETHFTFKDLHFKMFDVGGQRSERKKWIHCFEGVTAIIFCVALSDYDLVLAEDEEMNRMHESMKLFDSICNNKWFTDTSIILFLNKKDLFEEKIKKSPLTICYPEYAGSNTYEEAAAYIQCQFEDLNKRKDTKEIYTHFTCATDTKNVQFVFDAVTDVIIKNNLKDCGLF
Sequence of 3',5'-cyclic-AMP phosphodiesterase 4B (Homo sapiens) (Q07343 whole entry, looked up): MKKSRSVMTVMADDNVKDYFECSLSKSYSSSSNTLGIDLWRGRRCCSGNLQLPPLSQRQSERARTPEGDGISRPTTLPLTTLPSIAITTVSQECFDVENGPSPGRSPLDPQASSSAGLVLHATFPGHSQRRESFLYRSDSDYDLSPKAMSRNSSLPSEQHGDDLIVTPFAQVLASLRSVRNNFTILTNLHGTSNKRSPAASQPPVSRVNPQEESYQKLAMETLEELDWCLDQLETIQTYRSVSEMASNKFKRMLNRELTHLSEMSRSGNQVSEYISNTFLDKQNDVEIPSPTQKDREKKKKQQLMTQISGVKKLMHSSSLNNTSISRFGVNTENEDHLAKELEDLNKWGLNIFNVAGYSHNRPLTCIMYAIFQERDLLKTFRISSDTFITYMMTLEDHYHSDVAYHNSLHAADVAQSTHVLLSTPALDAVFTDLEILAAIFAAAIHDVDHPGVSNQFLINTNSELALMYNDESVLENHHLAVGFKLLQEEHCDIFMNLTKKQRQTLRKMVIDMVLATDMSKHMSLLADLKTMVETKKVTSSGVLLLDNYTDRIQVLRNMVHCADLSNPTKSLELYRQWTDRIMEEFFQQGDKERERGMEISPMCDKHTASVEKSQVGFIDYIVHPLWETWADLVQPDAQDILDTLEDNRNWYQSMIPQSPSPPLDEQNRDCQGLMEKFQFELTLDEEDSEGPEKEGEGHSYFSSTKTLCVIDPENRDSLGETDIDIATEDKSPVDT

With `NCCCNCCCCNCCCN`, the Potency result in assay [1] is “inactive”.
In the case of `CC(N)=O`, in assay [1], the Potency entry was “inactive”.
Same read-out and setting: the result for `N[C@@H](CS(=O)O)C(=O)O` reads “inactive”; that for `Cn1c(=O)c2[nH]c(-c3ccc(S(=O)(=O)O)cc3)nc2n(C)c1=O`, “inactive”.
As for `c1ccc2c(c1)CC(N1CCN(c3cccc4c3OCCO4)CC1)C2`, the Potency entry in assay [1] and in assay [2] was “inactive” in each case. In addition, the Potency in assay [3] was 25.1 µM (active).
As for `CCCC(=O)NCCc1c2n(c3ccc(OC)cc13)CCCc1ccccc1-2`, in assay [1], the Potency result was “inactive”.
Turning to `COc1ccc2c(c1)c(CC(=O)O)c(C)n2C(=O)c1ccccc1`, the Potency entry in assay [4] and in assay [5] was “inactive” in each case.
For the molecule `CCCCCCC/C=C\CCCCCCCCC(=O)O`, the Potency entry in assay [1] is “inactive”.
In the case of `Nc1ccc(-c2nc3ccc(-c4nc5ccc(N)cc5[nH]4)cc3[nH]2)cc1`, the Potency entry in assay [1] and in assay [3] was “inactive” throughout. For the same molecule, in assay [2], the Potency is 0.0631 µM (active).
As to `NC1(C(=O)O)CC1`, the Potency entry in assay [1] is “inactive”.
Still for that read-out and setting: the result for `O=C(O)C1CCNCC1` reads “inactive”.
The same measure, in the same setting: the entry for `COc1cc(CC(=O)O)ccc1O` is “inactive”.
Regarding `N[C@@H](Cc1ccc(O)c(I)c1)C(=O)O`, the Potency entry in assay [1] and in assay [2] was “inactive” in each case.
As to `NOCC(=O)O`, the Potency result in assay [1] was “inactive”.
Turning to `N#Cc1cc2nc(O)c(O)nc2cc1[N+](=O)[O-]`, the Potency result in assay [1] and in assay [6] was “inactive” in each case.
`O=C(O)/C(=C/c1c(C(=O)O)[nH]c2cc(Cl)cc(Cl)c12)c1ccccc1`: the Potency result in assay [1] was “inactive”.
Take `CC(C)(CO)Cc1cc(C(C)(C)C)c(O)c(C(C)(C)C)c1`: the Potency entry in assay [1], in assay [3] and in assay [5] was “inactive” in each case. Besides, in assay [2], the Potency is 2.51 µM (active).
For the molecule `Oc1ccc(Cn2cc[nH]c2=S)cc1`, the Potency result in assay [1], in assay [6] and in assay [3] was “inactive” each time.
As to `COc1ccccc1N1CCN(CCN(C(=O)c2ccc(F)cc2)c2ccccn2)CC1`, the Potency entry in assay [1] is “inactive”.
For `OC1(c2ccc(Cl)cc2)CCN(Cc2c[nH]c3ccccc23)CC1`, the Potency result in assay [1] and in assay [6] was “inactive” throughout.
As to `Nc1nc2[nH]c(=O)cnc2c(=O)[nH]1`, the Potency result in assay [1] was “inactive”.
On the same count and under the same terms, the result for `COc1ccccc1N1CCN(CCCNc2c(C)c(=O)n(C)c(=O)n2C)CC1` reads “inactive”.
For `NC1(C(=O)O)CCCCC1`, the Potency result in assay [1] and in assay [5] was “inactive” in each case.
Take `NC/C=C\C(=O)O`: the Potency entry in assay [6], in assay [2] and in assay [5] was “inactive” each time.
On to `CN(C)CCCc1cc(C(=O)Nc2ccc(-c3ccncc3)cc2)ccc1O`, for which, in assay [3], the Potency result is “inactive”. In addition, the Potency in assay [5] was 5.01 µM (active).
Regarding `CN(C)CCC(c1ccc(Br)cc1)c1ccccn1` (stereo not given), in assay [2], the Potency result was “inactive”.
Regarding `COc1ccc(NC(=O)c2ccc(-c3ccc(-c4noc(C)n4)cc3C)cc2)cc1N1CCN(C)CC1`, the Potency in assay [6] is 7.94 µM (active). Further, in assay [2], the Potency entry was “inactive”.
Consider `CCCCCCCCCCC(C)(C)C(=O)Nc1c(OC)cc(OC)cc1OC`, for which the Potency in assay [2] was 7.94 µM (active). Besides, the Potency result in assay [3] is “inactive”.
Consider `N=C(N)SCCc1cnc[nH]1`, for which the Potency entry in assay [1] and in assay [3] was “inactive” in each case. For the same molecule, the Potency in assay [5] was 6.31 µM (active).
Take `CCCOC(=O)c1c(-c2ccccc2)nc(CC)c(C(=O)SCC)c1CCC`: the Potency entry in assay [3] is “inactive”.
On to `CC(C)(C)c1cc(/C=C(\C#N)C(N)=S)cc(C(C)(C)C)c1O`, for which, in assay [2], the Potency was 3.98 µM (active). In addition, in assay [3], the Potency entry was “inactive”.
As to `c1ccc(C(NCCNC(c2ccccc2)c2ccccc2)c2ccccc2)cc1`, the Potency result in assay [2] was “inactive”. In addition, the Potency in assay [3] is 5.01 µM (active).
In the case of `Nc1ncnc2c1ncn2C1CCCC1`, in assay [3], the Potency result was “inactive”.
On to `CN1C2CCC1CC(OC(c1ccccc1)c1ccccc1)C2` (stereo not given), for which the Potency entry in assay [2] is “inactive”.
For the molecule `Clc1nccc2c1ccc1ccccc12`, the Potency entry in assay [1] and in assay [3] was “inactive” each time.
As to `NC1CONC1=O` (stereo not given), in assay [3], the Potency entry was “inactive”.
With `C=C(C)C1CC=C(C(=O)O)CC1` (stereo not given), the Potency result in assay [2] was “inactive”.
Turning to `CC(=O)N[C@@H](Cc1c[nH]c2ccccc12)C(=O)OCc1cc(C(F)(F)F)cc(C(F)(F)F)c1`, the Potency in assay [6] was 12.6 µM (active).
On to `COc1ccccc1N1CCN(CCCCNC(=O)c2ccc3ccccc3c2)CC1`, for which the Potency result in assay [3] is “inactive”. Further, the Potency in assay [5] was 3.16 µM (active) and 3.98 µM (active).
For the molecule `C[C@H](O)C(=O)C1=Nc2c(nc(N)[nH]c2=O)NC1`, in assay [3], the Potency entry was “inactive”.
With `Nc1ccc(-c2ccc3ccccc3n2)cc1`, the Potency in assay [2] was 3.98 µM (active). The Potency result in assay [3] was “inactive”.
With `S=C(S)N1CCCC1`, the Potency result in assay [1] and in assay [3] was “inactive” in each case.
For `O=C(O)/C=C/c1ccc(O)c(O)c1`, the Potency entry in assay [1] and in assay [3] was “inactive” in each case.
As to `CC1=C(/C=C/C(C)=C/C=C/C(C)=C\C(=O)O)C(C)(C)CCC1`, the Potency entry in assay [2] was “inactive”.
Turning to `Oc1cc(O)c2c(c1)O[C@H](c1ccc(O)c(O)c1)[C@@H](O)C2`, the Potency result in assay [6], in assay [2] and in assay [5] was “inactive” in each case.
With `N[C@H](C(=O)O)[C@H](O)C(=O)O`, in assay [3], the Potency entry was “inactive”.
On the same count and under the same terms, the result for `CCc1ccc2c(-c3cccc(Cl)c3)nc(=O)n(CC)c2n1` reads “inactive”; that for `COc1ccc(CCN(C)CCc2ccc(OC)c(OC)c2)cc1OC`, “inactive”.
On to `C[C@](Cc1ccc(O)c(O)c1)(NN)C(=O)O`, for which the Potency result in assay [6] and in assay [5] was “inactive” in each case.
For `NC[C@@H]1O[C@H](c2ccccc2)Cc2c1ccc(O)c2O`, the Potency in assay [6] was 6.31 µM (active). The Potency entry in assay [3] was “inactive”.
Take `c1ccc(C2CN3CCSC3=N2)cc1` (stereo not given): the Potency entry in assay [2] was “inactive”.
For the molecule `Nc1nc2c(cnn2CCc2ccccc2)c2nc(-c3ccco3)nn12`, the Potency in assay [2] is 31.6 µM (active). Moreover, the Potency result in assay [3] was “inactive”.
